Rows were chosen to be rich in hits. Some 2.9% of all compounds tested hit in one or more screens of this group.
Pol beta inh: qHTS Assay for Inhibitors of DNA Polymerase Beta; Potency, µM (doses to about 114 µM), inactives show at the highest dose activity change, negative = inhibition, actives largely listed as inhibitors; P06746; Pol beta primer extension/strand displacement, fluorescence kinetic; 340,000 compounds, 1.3% hits; note: potency is the fitted concentration of half-maximal effect; % is set by controls: 0 for no effect and ±100 for the full control effect
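Preincubation: enzyme (10 nM) with compound, 15 min, RT. Reaction: substrate added to 50 nM final. Reads: 0 and 10 min. Analysis: normalized, Hill fit.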
Pol eta inh: qHTS for Inhibitors of Polymerase Eta; DNA polymerase eta (Homo sapiens), Q9Y253; recombinant Pol eta, fluorescent DNA replication assay; Potency, µM (titrated, usually from 114 µM), inactives show at the highest dose activity change, negative = inhibition, usual class: inhibitors; 390,000 compounds, 1.2% hits; note: potency is the fitted concentration of half-maximal effect; % is set by controls: 0 for no effect and ±100 for the full control effect
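Pol eta at 10 nM preincubated with compounds 15 min at room temperature; reaction started with fluorescent substrate (50 nM final) and read kinetically at 0 and 10 min.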
PI5P4K alpha inh: qHTS for Inhibitors of phosphatidylinositol 5-phosphate 4-kinase (PI5P4K); PI5P4Kalpha enzyme, ADP-Glo luminescence, 60 min; active compounds read low; Phosphatidylinositol 5-phosphate 4-kinase type-2 alpha (Homo sapiens), P48426; 330,000 compounds, 1.2% hits; AID 652105, 2013; max response, %; active = max response of -50% or lower; inconclusive = between -30% and -50%; inactive = -30% or higher; note: value at the top dose of about 77 µM; % is set by controls: 0 for no effect and ±100 for the full control effect
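ADP-Glo luminescence end-point after a 60 min room-temperature kinase reaction. PI5P4Kalpha and substrate in HEPES pH 7.4 buffer with EGTA, 0.1% CHAPS and 5% DMSO; ATP at 5 microM final.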
POLK inh: qHTS for Inhibitors of Polymerase Kappa; DNA polymerase kappa (Homo sapiens), Q9UBT6; Potency, µM (series often up to 107 µM), inactives show at the top dose activity, negative = inhibition, actives largely listed as inhibitors; purified Pol kappa, fluorescent DNA synthesis assay, 10 min; 400,000 compounds, 0.53% hits; note: potency is the fitted concentration of half-maximal effect; % is set by controls: 0 for no effect and ±100 for the full control effect
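Enzyme at 10 nM met test compounds for 15 min at room temperature. Substrate addition (50 nM final) began the reaction, which was monitored by fluorescence at 0 and 10 min.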
POLI inh: qHTS for Inhibitors of Polymerase Iota. DNA polymerase iota (Homo sapiens), Q9UNA4. Pol iota fluorescent replication assay, 10 min. Potency, µM (titrated, usually from 115 µM), without a hit: at the top dose activity, negative = inhibition, usual class: inhibitors. 390,000 compounds, 1% hits. AID 588590, 2011; note: potency is the fitted concentration of half-maximal effect
Target sequence (Q9UNA4 whole entry, looked up): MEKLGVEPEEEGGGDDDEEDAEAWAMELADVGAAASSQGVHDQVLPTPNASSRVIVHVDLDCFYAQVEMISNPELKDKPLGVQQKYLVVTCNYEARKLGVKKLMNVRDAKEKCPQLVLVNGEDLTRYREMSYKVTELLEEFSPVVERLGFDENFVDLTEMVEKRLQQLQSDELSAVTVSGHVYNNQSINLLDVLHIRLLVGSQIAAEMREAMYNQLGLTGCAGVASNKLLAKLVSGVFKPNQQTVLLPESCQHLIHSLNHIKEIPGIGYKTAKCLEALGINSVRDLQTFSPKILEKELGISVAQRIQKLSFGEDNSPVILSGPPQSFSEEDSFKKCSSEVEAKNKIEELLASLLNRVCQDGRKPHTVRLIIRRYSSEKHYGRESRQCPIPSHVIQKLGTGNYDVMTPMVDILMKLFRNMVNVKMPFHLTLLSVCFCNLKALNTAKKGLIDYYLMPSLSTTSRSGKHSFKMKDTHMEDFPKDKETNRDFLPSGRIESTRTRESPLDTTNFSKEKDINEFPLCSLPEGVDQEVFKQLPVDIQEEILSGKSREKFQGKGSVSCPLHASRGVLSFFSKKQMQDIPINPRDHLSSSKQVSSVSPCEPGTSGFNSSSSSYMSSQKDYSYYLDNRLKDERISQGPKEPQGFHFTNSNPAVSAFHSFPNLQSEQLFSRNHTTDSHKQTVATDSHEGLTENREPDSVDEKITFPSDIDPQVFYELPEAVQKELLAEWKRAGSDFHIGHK
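Fluorescent replication assay read twice, at 0 min and 10 min after adding 50 nM (final) substrate. Enzyme (10 nM) and compounds were first incubated 15 min at room temperature; enzyme-free buffer wells were negative controls.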
12-LOX inh: Primary qHTS assay for inhibitors of human arachidonate 12S-lipoxygenase (ALOX12): Round 2 | Polyunsaturated fatty acid lipoxygenase ALOX12 (Homo sapiens), P18054 | Potency, µM (doses to about 108 µM), for the others: at the highest dose activity change, negative = inhibition, usual class: inhibitors | 580,000 compounds, 1.1% hits | purified 12hLO, xylenol orange hydroperoxide absorbance; note: potency is the fitted concentration of half-maximal effect; % is set by controls: 0 for no effect and ±100 for the full control effect
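Purified human 12hLO (150 nM final) in 25 mM Hepes, 0.01% Triton X-100, pH 7.0 was preincubated 15 min at room temperature with compound. Then 40 uM arachidonic acid was added, 30 min. Hydroperoxide was read by Fe-XO absorbance ratio 573/405 nm.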
PGK validate: qHTS for inhibitors of Phosphogylcerate Kinase: Hit Validation Screen. shares compounds with POLK inh. TbPGK coupled GAPDH assay, Kinase-Glo luminescence. Potency, µM (titrated, usually from 57.5 µM), inactives show at the top dose activity change, negative = inhibition, actives largely listed as inhibitors. 500 compounds, 79% hits. AID 686980, 2013; note: potency is the fitted concentration of half-maximal effect; % is set by controls: 0 for no effect and ±100 for the full control effect; nearly all actives have a fitted effect of over 65% in size
POLI cherry-pick: qHTS for Inhibitors of Polymerase Iota: Confirmatory Assay for Cherry-picked Compounds; shares compounds with POLK inh; Pol iota primer extension, TAMRA/BHQ fluorescence; Potency, µM, actives largely listed as inhibitors; 1,500 compounds, 77% hits; note: potency is the fitted concentration of half-maximal effect
* = called active by the depositor; ? = inconclusive; nt = not tested or not shown; [ ] = another dose, or the depositor's remark. Unless noted, calls come from the whole dose curve; as a rule, active = well fitted curve in the direction sought with a large enough effect; inconclusive = small, poorly fitted or top-dose-only effect, or another doubt; inactive = no such curve, though single readings can be large; an effect the other way counts as inactive or inconclusive.

SMILES | Pol beta inh | Pol eta inh | PI5P4K alpha inh | POLK inh | POLI inh | 12-LOX inh | PGK validate | others
O=C(COC(=O)c1ccc(F)cc1[N+](=O)[O-])c1ccc(Br)cc1 | nt | nt | nt | nt | nt | -0.6% | nt
CCCCc1nc(NCCNC(=O)c2ccccc2)c(C#N)c2c1CSC(C)(C)C2 | 2.7% | -16.9% | 2.4 | -6.7% | -15.4% | 13.6% | nt
Cc1ccc(C)c(SCC(=O)OCC(=O)Nc2ncc(C(F)(F)F)cc2Cl)c1 | 8.1% | -21.2% | 0.3 | -13.9% | ? | ? | nt
O=C(O)CSCC(=O)Nc1ccc(-c2nc3ccccc3s2)cc1 | ? | 44.7µM* | ? | -11.7% | -0.5% | ? | ?
O=c1c2c(nc3cc(-c4cccc(F)c4)[nH]n13)CCC2 | -17.9% | -7.0% | -5.1 | -13.0% | 44.4% | -3.6% | nt
CNc1ccc(/C=C(\CCC(=O)O)c2nc3ccccc3s2)cc1[N+](=O)[O-] | 31.6µM* | 12.6µM* | -17.8 | -15.0% | -1.5% | -16.4% | nt | POLI cherry-pick=42.3*
Cc1nc(-c2ccc(S(=O)(=O)N3CCN(c4ccccc4)CC3)cc2)co1 | 3.3% | 3.1% | -2.9 | -7.2% | -10.4% | 5.9% | nt
Cc1csc(NC(=O)c2cn3ccccc3n2)n1 | ? | -5.4% | -20.7 | -9.6% | 9.1% | -0.7% | 18.3µM*
O=C(O)CC1(CC(=O)Nc2ccccc2NS(=O)(=O)c2ccc(F)cc2)CCCCC1 | nt | nt | nt | nt | nt | -0.1% | nt
COc1ccc(/C=C/C(=O)c2ccc(C(=O)O)s2)c(OC)c1 | nt | nt | nt | nt | nt | -47.2% | nt
CCc1ccc(N2CC(c3nnc(NC(=O)Cc4ccc(F)cc4)s3)CC2=O)cc1 (centres undefined) | nt | nt | nt | nt | nt | -11.3% | nt
COc1cc(/C=C2\COC/C(=C\c3ccc(O)c(OC)c3)C2=O)ccc1O | 3.4% | ? | -22.9 | -8.2% | ? | ? | nt
CCOc1ccc(C=NNc2ccc(S(=O)(=O)Nc3ccccc3C(=O)O)cc2[N+](=O)[O-])cc1OC | nt | ? | -74.3* | ? | ? | nt | 8.19µM*
O=C(CSc1nc(NC2CC2)c2ccccc2n1)NC1CC1 | nt | nt | nt | nt | nt | 0.9% | nt
O=c1oc2ccccc2cc1-c1cn2ccccc2n1 | 6.6% | -10.7% | -26.9 | 0.4% | 23.9% | -14.1% | ?
C#Cc1ccc(C(=O)NCc2ccc(N3CCCC3=O)cc2)cc1 | 17.8µM* | 15.8µM* | -27.7 | ? | ? | -3.9% | nt | POLI cherry-pick=42.3*
O=C(COc1ccccc1)NCC(c1cccs1)S(=O)(=O)c1ccc(Cl)cc1 (centres undefined) | 17.8µM* | -13.0% | nt | -8.9%[60.1 µM] | -4.5% | 0.0% | ?
CCCNC(=O)c1ccc(-c2nc(CS(=O)(=O)c3ccccc3)c(C)o2)cc1 | nt | nt | nt | nt | nt | -9.8% | nt
c1ccn2cc(-c3ccc4c(c3)OCCO4)nc2c1 | 5.1% | -8.2% | -13.5 | -5.3% | ? | -7.0% | ?
CC(=O)N1N=C(c2ccc(Br)cc2)CC1c1ccc(Br)cc1 (centres undefined) | nt | -18.0% | 1.0 | nt | nt | ? | nt
Cc1ccc(C(=O)O/N=C(\N)c2nonc2N)cc1 | 0.6% | -19.8% | -8.8 | -0.8% | 142.1% | 4.6% | 23.1µM*
Cc1nc(SC(C)C(=O)Nc2cccc(C(F)(F)F)c2)c2c(C)c(C(=O)O)sc2n1 (centres undefined) | ? | ? | 0.3 | ? | 7.2% | -0.5% | nt | POLI cherry-pick=33.6*

Screening data (PubChem BioAssay)
